# From PubChem BioAssay
# The source made the active and inactive calls.
# Assays:
# [1] = tested on: Plasmodium falciparum Sir2 (PF13_0152, Sir2A); experiment: Plasmodium falciparum Sir2A binding compounds – biochemical, small-molecule microarray, 635 nm fluorescence, primary screen (AID 1098); conditions: fluorescence 635 nm, higher = more signal;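 note: score merges spot fluorescence intensity with its signal-to-noise ratio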
# [2] = probe aDKK1 binding to arrayed compounds – biochemical, biotinylated probe, 635/667 nm fluorescence, primary screen (AID 1099); conditions: small-molecule microarray, higher = more signal;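 note: score merges 667nm spot fluorescence with signal to noise across triplicate slides; reference of the scale not given here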
# [3] = probe aCHRDL2 binding to arrayed compounds – biochemical, biotinylated probe, 635/667 nm fluorescence, primary screen (AID 1100); conditions: small-molecule microarray, higher = more signal
# [4] = change in splice reporter luminescence, either direction, cell-based, HEK293, spliceosome inhibition project, primary screen (AID 1101); conditions: HEK293 splicing luciferase reporter, 24 h, higher = more signal, called active from +8 up or from −8 down;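 note: HEK293 cells carrying a splicing-competent luciferase reporter gene; test concentration not given here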
# [5] = molecular target: Fibroblast growth factor 10 (Homo sapiens) (UniProt O15520); experiment: compounds binding fibroblast growth factor 10 – biochemical, small-molecule microarray, 635 nm fluorescence, primary screen (AID 1102); conditions: FGF10 binding, fluorescence 635 nm, higher = more signal
# [6] = tested on: glycogen synthase kinase-3 (GSK3A per assay name; protocol says GSK3B); experiment: compounds binding glycogen synthase kinase-3 – biochemical, small-molecule microarray, 635 nm fluorescence, GSK3A, primary screen (AID 1103); conditions: fluorescence 635 nm, higher = more signal; note: the record names both GSK3A and GSK3B
# [7] = molecular target: Epidermal growth factor receptor (Homo sapiens) (UniProt P00533); experiment: compounds binding epidermal growth factor receptor – biochemical, small-molecule microarray, 635 nm fluorescence, primary screen (AID 1104); conditions: EGFR binding, higher = more signal;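 note: score merges 667 nm emission intensity with spot signal to noise over triplicate slides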
# [8] = molecular target: Follistatin-related protein 3 (Homo sapiens) (UniProt O95633); experiment: compounds binding follistatin-related protein 3 – biochemical, small-molecule microarray, 635 nm fluorescence, primary screen (AID 1105); conditions: FSTL3 binding, higher = more signal;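 note: score merges emission near 667 nm and signal to noise per printed spot across three slides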
# [9] = molecular target: Dickkopf-related protein 1 (Homo sapiens) (UniProt O94907); experiment: small molecules binding DKK1 protein – biochemical, small-molecule microarray, 635 nm fluorescence scan, primary screen (AID 1106); conditions: higher = more signal;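 note: score merges emission near 667 nm with signal to noise over three replicate slides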
# [10] = tested on: Inhibin beta A chain (activin A); experiment: small molecules binding activin A – biochemical, small-molecule microarray, 635 nm fluorescence scan, primary screen (AID 1107); conditions: INHBA, higher = more signal;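 note: mouse activin A protein probed at 4.33 µg/mL on printed slides; score merges bound-protein fluorescence near 667 nm with spot signal-to-noise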
# Epidermal growth factor receptor (Homo sapiens), sequence (P00533 whole entry, looked up): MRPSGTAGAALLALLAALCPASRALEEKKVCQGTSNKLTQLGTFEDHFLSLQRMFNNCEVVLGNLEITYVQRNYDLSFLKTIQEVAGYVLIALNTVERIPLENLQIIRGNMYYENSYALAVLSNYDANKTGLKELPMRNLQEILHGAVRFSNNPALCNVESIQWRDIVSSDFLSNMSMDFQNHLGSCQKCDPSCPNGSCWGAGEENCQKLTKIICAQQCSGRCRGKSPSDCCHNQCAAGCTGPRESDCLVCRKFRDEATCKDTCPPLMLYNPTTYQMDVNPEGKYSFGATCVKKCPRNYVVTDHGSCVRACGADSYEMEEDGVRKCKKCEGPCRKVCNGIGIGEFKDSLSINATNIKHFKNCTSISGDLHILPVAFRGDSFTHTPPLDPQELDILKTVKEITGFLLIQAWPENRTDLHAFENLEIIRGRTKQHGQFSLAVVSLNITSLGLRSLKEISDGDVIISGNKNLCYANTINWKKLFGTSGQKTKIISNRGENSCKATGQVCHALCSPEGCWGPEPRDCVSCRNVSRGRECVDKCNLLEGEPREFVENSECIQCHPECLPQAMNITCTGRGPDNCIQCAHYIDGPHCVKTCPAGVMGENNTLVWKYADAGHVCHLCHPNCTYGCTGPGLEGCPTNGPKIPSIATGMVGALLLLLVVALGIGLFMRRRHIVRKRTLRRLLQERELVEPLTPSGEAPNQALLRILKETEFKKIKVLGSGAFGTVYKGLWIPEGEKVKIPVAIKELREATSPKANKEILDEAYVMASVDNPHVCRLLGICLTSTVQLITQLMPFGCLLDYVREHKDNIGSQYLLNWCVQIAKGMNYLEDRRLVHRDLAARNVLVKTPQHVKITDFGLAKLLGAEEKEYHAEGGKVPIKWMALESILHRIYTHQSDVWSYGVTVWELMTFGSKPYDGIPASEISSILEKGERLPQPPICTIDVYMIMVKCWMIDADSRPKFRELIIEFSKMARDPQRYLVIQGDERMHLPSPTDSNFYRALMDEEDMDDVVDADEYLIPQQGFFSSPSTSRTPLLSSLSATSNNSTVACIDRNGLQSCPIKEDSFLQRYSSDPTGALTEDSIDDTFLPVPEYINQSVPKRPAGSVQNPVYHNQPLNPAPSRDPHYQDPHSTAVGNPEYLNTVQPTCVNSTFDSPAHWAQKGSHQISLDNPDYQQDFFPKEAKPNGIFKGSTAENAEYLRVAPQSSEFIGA
# Fibroblast growth factor 10 (Homo sapiens), sequence (O15520 whole entry, looked up): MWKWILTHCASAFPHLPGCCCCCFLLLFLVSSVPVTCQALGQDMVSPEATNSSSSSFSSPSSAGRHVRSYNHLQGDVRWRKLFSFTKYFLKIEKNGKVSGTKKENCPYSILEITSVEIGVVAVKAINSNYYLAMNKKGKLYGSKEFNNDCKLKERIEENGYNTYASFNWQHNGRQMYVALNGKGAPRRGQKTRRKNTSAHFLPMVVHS
# Follistatin-related protein 3 (Homo sapiens), sequence (O95633 whole entry, looked up): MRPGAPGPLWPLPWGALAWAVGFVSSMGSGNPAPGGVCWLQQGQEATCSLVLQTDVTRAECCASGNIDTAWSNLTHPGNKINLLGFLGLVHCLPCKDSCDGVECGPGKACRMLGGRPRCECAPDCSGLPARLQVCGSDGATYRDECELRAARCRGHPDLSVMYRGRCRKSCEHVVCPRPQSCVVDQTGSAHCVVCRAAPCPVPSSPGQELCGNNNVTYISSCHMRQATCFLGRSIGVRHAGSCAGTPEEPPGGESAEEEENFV
# Dickkopf-related protein 1 (Homo sapiens), sequence (O94907 whole entry, looked up): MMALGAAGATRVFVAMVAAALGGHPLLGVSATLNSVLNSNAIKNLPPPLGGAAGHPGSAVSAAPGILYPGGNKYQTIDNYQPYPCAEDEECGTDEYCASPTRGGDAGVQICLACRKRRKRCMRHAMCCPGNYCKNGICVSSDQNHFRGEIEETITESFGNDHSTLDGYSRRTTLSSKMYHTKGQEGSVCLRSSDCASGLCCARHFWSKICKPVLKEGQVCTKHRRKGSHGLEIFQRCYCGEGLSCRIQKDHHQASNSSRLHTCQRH
SMILES,composite z-score [1],composite z-score [2],composite z-score [3],z-score [4],composite z-score [5],composite z-score [6],composite z-score [7],composite z-score [8],composite z-score [9],composite z-score [10]
CCOC(=O)C[C@H]1[C@H](OC(=O)c2ccc(-c3ccccc3)cc2)[C@@H](NC(=O)Cc2ccc(OC)cc2)c2cc(OCCCO)ccc2N1C(=O)c1ccc2ccccc2n1,0.042,0.593,0.294,-1.05 (inactive),0.181,0.267,-0.127,0.367,0.0289,0.827
O=C1C2C=CC(C(O)c3ccc(F)cc3)N(Nc3ccccc3)C2C(=O)N1c1ccccc1 (stereo not given),1.44,1.05,0.794,0.444 (inactive),-0.0653,-0.0052,-0.296,-0.216,-0.954,1.46
Cc1ccc(S[C@]2(C(=O)NCC(C)C)CC(=O)N(Cc3ccccc3Cl)[C@@H]2c2ccc(CO)cc2)cc1,-0.248,0.254,0.94,0.35 (inactive),-0.756,-1.15,-1,-2.05,-1.77,-0.544
O=C1OCCC=C[C@H]2OC34C=CCN(Cc5ccccc5)C(=O)[C@H]3N(CCCCCO)C(=O)[C@@H]4C12 (stereo not given in full),1.96,-0.285,0.672,-0.34 (inactive),-0.779,1.06,-0.744,-0.595,-1.19,0.141
Cc1ccccc1C(O)C1C=CC2C(=O)N(C)C(=O)C2N1Nc1ccccc1 (stereo not given),1.06,0.973,1.07,0.0737 (inactive),0.2,0.63,-0.0369,0.304,0.0139,1.16
COCCOC(=O)N1C(=O)[C@@]2(c3cc(C#CC4=CCCCC4)ccc31)[C@H](C(=O)N1CCc3cc(OC)c(OC)cc3C1)[C@H]1C(=O)O[C@H](c3ccccc3)[C@H](c3ccccc3)N1[C@@H]2c1ccccc1OCCO,0.763,-0.0567,0.185,-0.176 (inactive),0.964,1.2,0.501,1,0.406,0.59
COCCOC(=O)N1C(=O)[C@@]2(c3cc(C#CCC(C(=O)OC)C(=O)OC)ccc31)[C@H](c1ccccc1OCCO)N1[C@H](c3ccccc3)[C@H](c3ccccc3)OC(=O)[C@H]1[C@@H]2C(=O)N1CCc2cc(OC)c(OC)cc2C1,1.24,0.176,-0.131,-0.988 (inactive),1.16,1.33,0.99,1.3,1.42,0.645
C=CCC(OC(C)=O)[C@@H]1[C@@H](N(Cc2ccc(-c3ccccc3)cc2)C(=O)Cc2ccc(F)cc2)c2cc(OCCCO)ccc2N1C(=O)c1ccc2ccccc2n1 (stereo not given in full),0.295,0.0021,0.531,-0.457 (inactive),0.0915,-0.226,-0.294,-0.112,-0.221,1.27
COc1ccc(CCNC(=O)[C@@]2(c3ccc([N+](=O)[O-])cc3)CC(=O)N(CC34CC5CC(CC(C5)C3)C4)[C@@H]2c2ccc(CO)cc2)cc1,1.06,1.38,0.764,0.539 (inactive),0.76,1.07,0.453,1.03,0.828,0.432
Cc1ccccc1C(O)C1C=CC2C(=O)N(C)C(=O)C2N1N1CCCCC1 (stereo not given),1.29,0.837,0.906,1.28 (inactive),0.975,1.04,0.628,0.621,0.215,1.28
COc1ccc(C#Cc2ccc3c(c2)[C@]2(C(=O)N3)[C@H](c3ccc(O)cc3)N3[C@H](c4ccccc4)[C@H](c4ccccc4)OC(=O)[C@H]3[C@@H]2C(=O)N2CCCCCCC2)cc1,1.39,2.69,1.52,-0.844 (inactive),1.22,1.33,1.18,1.61,1.61,1.78
COCCOC(=O)N1C(=O)[C@@]2(c3cc(C#CCCO)ccc31)[C@H](c1ccc(O)cc1)N1[C@H](c3ccccc3)[C@H](c3ccccc3)OC(=O)[C@H]1[C@@H]2C(N)=O,1.33,0.407,0.654,-0.626 (inactive),0.173,0.169,-0.709,-0.0665,-0.282,0.907
COC(=O)c1ccc(OC)c(/C=C\CC(OC(C)=O)c2ccccc2)c1 (stereo not given),-0.22,-0.146,0.0946,-0.582 (inactive),-0.207,0.147,0.643,0.137,0.305,1.89
O=C(CS)NCCCCCCNC(=O)[C@H]1C[C@H]2C(=O)NCC(=O)N2[C@H]1c1ccc(O)cc1,0.576,-0.213,0.694,-0.295 (inactive),-0.175,-0.607,-0.606,-0.46,0.22,-0.58
O=C1O[C@H](c2ccccc2)[C@H](c2ccccc2)N2[C@H]1[C@@H](C(=O)NC[C@H](O)c1ccccc1)[C@]1(C(=O)Nc3ccc(C#CCCO)cc31)[C@H]2c1ccc(O)cc1,-0.229,-0.145,0.0258,-0.551 (inactive),-0.716,-1.28,-0.286,-1.17,-0.523,0.644
COC(=O)[C@@]1(Cc2ccccc2)[C@H]2c3cc(C(=O)N(C)C)n(Cc4cc(C)n(C)n4)c3C[C@H]2CN1C(=O)c1ccccc1,1.32,0.866,0.947,-1.26 (inactive),0.0408,0.764,0.3,0.642,-0.72,1.11
COc1ccc(C(O)C2C=CC3C(=O)N(C)C(=O)C3N2Nc2ccccc2)cc1OCc1ccccc1 (stereo not given),1.1,0.679,0.85,0.89 (inactive),0.868,0.841,0.165,0.814,-0.0523,0.152
C=CCC(OC(C)=O)[C@@H]1[C@@H](N(Cc2ccc(-c3cccc(C(F)(F)F)c3)o2)C(=O)c2ccc(C)cc2)c2cc(OCCCO)ccc2N1C(=O)c1ccc(-c2ccccc2)cc1 (stereo not given in full),0.44,-0.0544,0.0823,-0.714 (inactive),0.0825,-1,-0.0697,0.473,-0.0581,1.23
CCCCC=C[C@@H](NC(=O)c1ccc(C(=O)OC)cc1)c1ccccc1,0.741,-0.095,0.613,-3.67 (inactive),0.335,0.804,0.239,0.279,0.393,0.629
CCOC(=O)[C@H]1C[C@H]2O[C@@]23C[C@H]1C(=O)N1CCCC1[C@@H]3O[Si](C)(C)C(C)(C)C (stereo not given in full),-0.169,-0.199,-0.528,0.376 (inactive),0.476,-0.445,-0.694,-0.198,0.0691,0.198
CCOC(=O)C[C@H]1[C@H](OC(=O)Cc2ccc3c(c2)OCO3)[C@@H](NC(=O)c2ccc(-c3ccccc3)cc2)c2cc(OCCCO)ccc2N1C(=O)c1ccccc1,0.377,-0.0183,-0.228,-0.586 (inactive),0.602,0.367,0.457,0.612,0.247,0.235
Cc1ccc(S[C@]2(C(=O)NCCN3CCOCC3)CC(=O)N(Cc3cc(C(F)(F)F)cc(C(F)(F)F)c3)[C@@H]2c2ccc(CO)cc2I)cc1,1.4,0.104,0.868,-2.04 (inactive),-0.743,-0.799,-0.981,-0.492,-1.34,0.551
C=CC(=C)C1=CCO[C@@H]1[C@H]1CCCN1S(=O)(=O)c1ccccc1[N+](=O)[O-],0.487,-0.268,-0.268,-0.626 (inactive),0.925,0.168,0.578,1.31,0.797,1.27
